This is a sample that favours compounds with a hit; in the whole collection about 2.8% have one here.
GLP1R inv ag: qHTS of GLP-1 Receptor Inverse Agonists (Inhibition Mode). Glucagon-like peptide 1 receptor (Homo sapiens), P43220. HEK293 GLP-1R CRE-luciferase, luminescence, 24 h; GLP-1R form is constitutively active. Potency, µM (highest dose often 38.3 µM), for the others: at the top dose activity change, negative = inhibition, usual class: inhibitors. 1.6% of 410,000 active; further: potency means the concentration at half of the fitted maximal effect; on the % scale 0 is the no-effect control and ±100 the full control effect; nearly all actives have a fitted effect of over 55% in size
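HEK293 cells stably co-expressing a cAMP-responsive luciferase reporter and constitutively active GLP-1R were seeded, incubated 12 h, then exposed to compounds for 24 h at 37 C. Luminescence was read 12 min after detection reagent; inverse agonists lower signal.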
HEK293 tox: qHTS of GLP-1 Receptor Inverse Agonists: Cytotox Screen; Potency, µM (highest dose often 38.3 µM), without a hit: at the highest dose activity change, negative = inhibition, usual class: inhibitors; HEK293 cAMP-luciferase reporter cells, luminescence, 24 h; 0.13% of 410,000 active;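 further: loss of luciferase light is scored as toxicity; potency means the concentration at half of the fitted maximal effect; on the % scale 0 is the no-effect control and ±100 the full control effect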
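Luminescence readout: signal drop marks cytotoxicity. Plated cells grew 12 h at 37 °C, 5% CO2, received 23 nL compound for 24 h, then got luciferase reagent, read after 12 min at RT.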
GLP-1R agonist: qHTS of GLP-1 Receptor Agonists. Glucagon-like peptide 1 receptor (Homo sapiens), P43220. HEK293 GLP-1R CRE-luciferase, luminescence, 4-6 h; cells express a hypersensitive GLP-1R form. Potency, µM (highest dose often 45.6 µM), without a hit: at the top dose activation, most hits filed as activators. 0.007% of 380,000 active. AID 624172, 2012; further: potency means the concentration at half of the fitted maximal effect; % of control where 0% means no effect
GLS inhibitor: qHTS for Inhibitors of Glutaminase (GLS); Glutaminase kidney isoform, mitochondrial (Homo sapiens), O94925; AID 624170, 2012; Potency, µM (top dose mostly 45.5 µM), inactives show at the top dose activity change, negative = inhibition, usual class: inhibitors; 0.21% of 410,000 active; GLS enzymatic activity, qHTS titration; further: potency means the concentration at half of the fitted maximal effect; on the % scale 0 is the no-effect control and ±100 the full control effect
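Enzyme dispensed in phosphate buffer (45 mM, pH 8.2, 0.02% Tween-20), compounds pinned in, then 1 mM L-glutamine solution and the glutamate oxidase–HRP–Amplex Red mix added; fluorescence read immediately and again after 30 min at room temperature.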
KCNH2 3.1 inh: qHTS for Inhibitors of KCHN2 3.1: Mutant qHTS. Potassium voltage-gated channel subfamily H member 2, brain isoform KCNH2 3.1 (human). U2OS KCNH2 3.1, thallium flux FluxOr; stronger effect = lower value. activity change, % (tested at about 1.8 µM). 0.95% of 340,000 active. AID 720553, 2013;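 active means maximum activity change below -70%; inconclusive means maximum activity change from -70% to -50%; inactive means maximum activity change above -50%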;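 further: thallium influx rate constant from kinetic fluorescence after stimulation buffer; on the % scale 0 is the no-effect control and ±100 the full control effect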
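Measured as rate of thallium-driven FluxOr signal in transduced U2OS cells carrying the 3.1 channel, read kinetically for 2 min upon stimulation; values are rate constants scaled to DMSO control wells.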
hERG WT inh: qHTS for Inhibitors of KCHN2 3.1: Wildtype qHTS | U2OS, BacMam KCNH2, thallium flux FluxOr; stronger effect = lower value | activity change, % at 1.84 µM | 0.37% of 340,000 active;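 active means maximum activity change below -70%; inconclusive means maximum activity change between -70% and -50%; inactive means maximum activity change above -50%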; further: on the % scale 0 is the no-effect control and ±100 the full control effect
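U2OS cells transduced with wild-type KCNH2 virus are loaded with FluxOr dye for 45 min, and thallium flux is measured in kinetic reads before and after stimulation buffer. Rate constants are normalized to DMSO controls.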
* marks the source's active call; other numbers are inactive results; ? = inconclusive; / = not tested or not shown. Unless noted, the call rests on the fitted dose curve; in most records, active means well fitted curve in the direction sought with a large enough effect; inconclusive means small, poorly fitted or top-dose-only effect, or another doubt; inactive means no such curve, though single readings can be large; an effect the other way counts as inactive or inconclusive.

SMILES	GLP1R inv ag	HEK293 tox	GLP-1R agonist	GLS inhibitor	KCNH2 3.1 inh	hERG WT inh
Cn1nc([N+](=O)[O-])nc1Sc1nnc(-c2ccccc2)o1	5.6µM*	?	-3%	0%	1	12
Cc1ccc(C(c2c(NC(=O)c3ccco3)sc(C)c2C)N2CCOCC2)cc1 (configuration not stated)	-15%	4%	5%	11%	-33	-6
CCc1cc(Cn2nc(-c3ccccc3)cc2C(=O)NCc2ccccc2OC)on1	11µM*	12%	-4%	-6%	7	7
COc1ccc(CN2CCCC(CO)(Cc3ccc(F)cc3F)C2)cc1 (configuration not stated)	?	-9%	0%	1%	-35	32
COc1cccc(C(=O)NC2CC3CCCC(C2)N3CC(=O)Nc2ccc(N(C)C)cc2)c1 (configuration not stated)	?	-11%	-6%	19%	-5	1
O=C(NCC(c1ccco1)S(=O)(=O)c1ccc(Cl)cc1)c1ccc(C(F)(F)F)cc1 (configuration not stated)	?	7%	/	2%	/	/
CCCc1nnc(NC(=O)Cc2coc3c(C)c(C)ccc23)s1	10%	-2%	/	-2%	/	/
O=C(CN1CCN(CC(=O)Nc2ccc(OCc3ccccc3)cc2)CC1)Nc1ccc(F)cc1	8.9µM*	-18%	8%	2%	-94*	-103*
Cc1ccc2nc(N(CCCN(C)C)C(=O)c3cc(-c4cccs4)nc4ccccc34)sc2c1	2.5µM*	?	4%	-1%	-46	-15
O=C(NC1CCCCCC1)C1CC(=O)N(c2ccc(Cl)cc2)C1 (configuration not stated)	?	-7%	3%	-8%	5	-2
Cc1ccc(N=C2SC(C(=O)Nc3ccc(OC(F)(F)F)cc3)C(N)=C2C(=O)Nc2c(C)cc(C)cc2C)cc1 (configuration not stated)	2.8µM*	?	-4%	-12%	-11	-6
O=C(Nc1nc(-c2nc3ccccc3s2)cs1)C1COc2ccccc2O1 (configuration not stated)	?	?	-3%	0%	-83*	-6
CCC[C@]1(CCc2ccccc2)CC(O)=C([C@H](CC)c2cccc(NS(=O)(=O)c3ccc(C(F)(F)F)cn3)c2)C(=O)O1	/	/	-1%	5%	/	/
OCCOCCNc1ncnc2c1c(-c1ccccc1)cn2-c1ccccc1	2%	-3%	27%	3%	10	-2
CN(Cc1cccnc1)Cc1cn(Cc2ccccc2)nc1-c1ccc2c(c1)OCO2	?	3%	10%	-2%	2	-4
CN1CCN(c2nc(-c3ccc(C(C)(C)C)cc3)nc3ccccc23)CC1	8.9µM*	7%	-1%	2%	-38	16
N=c1sccn1CC(=O)Nc1cccc(S(=O)(=O)N2CCCCCC2)c1	?	2%	5%	-14%	-71*	/
COc1ccccc1NC(=O)Nc1nc(CC(=O)Nc2cc(F)ccc2F)cs1	5.6µM*	?	-6%	-3%	0	5
CC1CCC(n2c(=S)[nH]c3ccccc3c2=O)CC1 (configuration not stated)	?	-24%	6%	13%	6	-24
O=C(Nc1ccc2nc(C(F)(F)F)[nH]c2c1)[C@@H]1O[C@H](CO)[C@@H](O)[C@H]1O	21%	2%	2%	-3%	/	/
COC(=O)c1ccc(OC)c(Cn2c(=O)n(-c3ccc(C)cc3)c(=O)c3c2cnn3C)c1	-17%	4%	/	4%	/	/
Cc1ccc(-n2nc(C)c3c(C)c(CCC(=O)NCc4ccccc4)c(C)nc32)cc1	2%	3%	5%	-9%	-107*	-4

Source: PubChem BioAssay
